# From PMC5540273 (PLoS ONE, 2017)
# Experiments:
# Details in all cases: concentration: 1 μM, replicates: in singlicate; n = 1
# [1] = tested on: T1, YANK2
# T1 construct: gene STK32B
# [2] = tested on: T2, YANK3
# T2 construct: gene STK32C
# [3] = tested on: T3, YES
# T3 construct: gene YES1
# [4] = tested on: T4, YSK1
# T4 construct: gene STK25
# [5] = tested on: T5, YSK4
# T5 construct: gene MAP3K19
# [6] = tested on: ZAK
# [7] = tested on: ZAP70
# [8] = tested on: T6, p38-alpha
# T6 construct: gene MAPK14
# [9] = tested on: T7, p38-beta
# T7 construct: gene MAPK11
# [10] = tested on: p38-delta
# 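Also: KINOMEscan kinase panel screen.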
Structure (SMILES),%Inh [1] [%],%Inh [2] [%],%Inh [3] [%],%Inh [4] [%],%Inh [5] [%],%Inh [6] [%],%Inh [7] [%],%Inh [8] [%],%Inh [9] [%],%Inh [10] [%]
O=c1cc(N2CCOCC2)nc2n(Cc3ccccc3F)ccn12 [GSK2297428],0,0,0,0,33,0,0,5,0,26
COc1cccc(NC(=O)Nc2ccc(C)c(-c3ccc(C(=O)Nc4ccncc4)cc3)c2)c1 [GSK1398474],0,10,12,4,24,50,0,6,0,28
CCCCc1nn2ncccc2c1-c1ccnc(NC2CC2)n1 [GW684374],3,0,0,25,18,24,0,61,0,40
COC(=O)C(Cc1ccccc1)NC(=O)NC1CCN(c2ccnc(Nc3ccc(F)cc3)n2)C1 (centres unmarked) [GSK1379714],0,7,0,0,82,5,7,0,0,0
CS(=O)(=O)Cc1ccc(Nc2nccc(-c3c(-c4cccc(NC(=O)C5CCCCC5)c4)nn4ncccc34)n2)cc1 [GSK350559],13,3,36,0,16,15,22,2,6,0
